Source: PubChem BioAssay AID1159580 (chemical genetic matrix, 2015)
Several values for one entry are separate records, joined by “and”; a condition that tells them apart may be missing. Equal entries are not always repeated. Hit rate of the full screen: of about 5,500 compounds, about 2,000 (36%) were called active. Another 18% or so got no clear call; they are omitted. Rule as the data show it: active = normalized growth mostly below about 0.91 (no sharp cut-off); inconclusive = no clear call, values can overlap the other calls; inactive = mostly above about 0.92. The list shows a part of the results.

Assay: chemical genetic growth profiling, strain panel (AID 1159580);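 also: tested at 20 µM; growth read once vehicle control cultures reached saturation at 30 °C; 1 = growth at the plate median or of vehicle wells; lower values mean less growth of the strain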
Conditions: S. cerevisiae deletion strains, growth OD

Measured: normalized growth

C[C@@H]1CC[C@@]2(NC1)O[C@H]1C[C@H]3C4CC=C5C[C@@H](O)CC[C@]5(C)C4CC[C@]3(C)C1[C@@H]2C (stereo partly drawn)
0.0512 (active) and 1.05 (inactive): locus YHR030C, strain SLT2, stronger effect = lower value
active: locus YAL021C, strain ccr4, stronger effect = lower value 0.0884 | locus YAL026C, strain drs2, stronger effect = lower value 0.0686 | locus YAL030W, strain snc1, stronger effect = lower value 0.0727 | locus YBL061C, strain skt5, stronger effect = lower value 0.246 | locus YBR009C, strain hhf1, stronger effect = lower value 0.0752 | locus YBR021W, strain FUR4, stronger effect = lower value 0.566 | locus YBR023C, strain chs3, stronger effect = lower value 0.189 | locus YBR171W, strain sec66, stronger effect = lower value 0.0867 | locus YBR229C, strain ROT2, stronger effect = lower value 0.132 | locus YBR231C, strain swc5, stronger effect = lower value 0.147 | locus YBR279W, strain paf1, stronger effect = lower value 0.431 | locus YCL011C, strain gbp2, stronger effect = lower value 0.0674 | locus YCL016C, strain dcc1, stronger effect = lower value 0.155 | locus YCL029C, strain bik1, stronger effect = lower value 0.0831 | locus YCL061C, strain MRC1, stronger effect = lower value 0.0777 | locus YCL069W, strain vba3, stronger effect = lower value 0.067 | locus YCR088W, strain abp1, stronger effect = lower value 0.0699 | locus YDL005C, strain med2, stronger effect = lower value 0.0923 | locus YDL035C, strain GPR1, stronger effect = lower value 0.086 | locus YDL040C, strain nat1, stronger effect = lower value 0.495 | locus YDL074C, strain BRE1, stronger effect = lower value 0.188 | locus YDL101C, strain DUN1, stronger effect = lower value 0.0946 | locus YDL134C, strain PPH21, stronger effect = lower value 0.0628 | locus YDL185W, strain tfp1, stronger effect = lower value 0.673 | locus YDL192W, strain arf1, stronger effect = lower value 0.123 | locus YDR001C, strain nth1, stronger effect = lower value 0.0751 | locus YDR069C, strain doa4, stronger effect = lower value 0.255 | locus YDR101C, strain arx1, stronger effect = lower value 0.132 | locus YDR137W, strain rgp1, stronger effect = lower value 0.644 | locus YDR159W, strain sac3, stronger effect = lower value 0.155 | locus YDR162C, strain NBP2, stronger effect = lower value 0.0581 | locus YDR195W, strain ref2 0.153 | locus YDR297W, strain sur2, stronger effect = lower value 0.0933 | locus YDR318W, strain mcm21, stronger effect = lower value 0.0863 | locus YDR334W, strain swr1, stronger effect = lower value 0.075 | locus YDR335W, strain msn5, stronger effect = lower value 0.0693 | locus YDR388W, stronger effect = lower value 0.0688 | locus YDR392W, strain spt3, stronger effect = lower value 0.0901 | locus YDR502C, strain sam2, stronger effect = lower value 0.0995 | locus YEL003W, strain gim4, stronger effect = lower value 0.0687 | locus YEL037C, strain rad23, stronger effect = lower value 0.0666 | locus YEL061C, strain CIN8 (second series), stronger effect = lower value 0.0639 | locus YER015W, strain faa2, stronger effect = lower value 0.0893 | locus YER016W, strain bim1, stronger effect = lower value 0.306 | locus YER110C, stronger effect = lower value 0.116 | locus YER111C, strain swi4, stronger effect = lower value 0.0797 | locus YER155C, strain BEM2 (second series), stronger effect = lower value 0.106 | locus YER155C, strain BEM2, stronger effect = lower value 0.0845 | locus YER167W, strain BCK2, stronger effect = lower value 0.0646 | locus YFR010W, strain ubp6, stronger effect = lower value 0.0951 | locus YGL078C, strain dbp3, stronger effect = lower value 0.898 | locus YGL086W, strain mad1, stronger effect = lower value 0.0765 | locus YGL173C, strain kem1, stronger effect = lower value 0.474 | locus YGL227W, strain vid30, stronger effect = lower value 0.0779 | locus YGL240W, strain doc1, stronger effect = lower value 0.262 | locus YGL248W, strain PDE1, stronger effect = lower value 0.0583 | locus YGL253W, strain hxk2, stronger effect = lower value 0.0617 | locus YGR135W, strain pre9, stronger effect = lower value 0.0806 | locus YGR252W, strain gcn5, stronger effect = lower value 0.254 | locus YHR013C, strain ard1, stronger effect = lower value 0.131 | locus YHR027C, strain rpn1, stronger effect = lower value 0.157 | locus YHR079C, strain IRE1 (second series), stronger effect = lower value 0.107 | locus YHR094C, strain hxt1, stronger effect = lower value 0.0989 | locus YHR129C, strain ARP1, stronger effect = lower value 0.0688 | locus YHR142W, strain chs7, stronger effect = lower value 0.0769 | locus YHR200W, strain rpn10, stronger effect = lower value 0.103 | locus YIL066C, strain RNR3, stronger effect = lower value 0.0582 | locus YIL073C, strain SPO22, stronger effect = lower value 0.144 | locus YIL125W, strain kgd1, stronger effect = lower value 0.886 | locus YIR030C, strain dcg1, stronger effect = lower value 0.0978 | locus YJL092W, strain hpr5, stronger effect = lower value 0.0727 | locus YJL095W, strain BCK1 (second series), stronger effect = lower value 0.0644 | locus YJL115W, strain asf1, stronger effect = lower value 0.0841 | locus YJL129C, strain trk1, stronger effect = lower value 0.0945 | locus YJL134W, strain LCB3, stronger effect = lower value 0.0822 | locus YJL154C, strain vps35, stronger effect = lower value 0.0818 | locus YJL164C, strain tpk1, stronger effect = lower value 0.0731 | locus YJL166W, strain qcr8, stronger effect = lower value 0.0704 | locus YJL168C, strain set2, stronger effect = lower value 0.121
inactive: locus YGL167C, strain pmr1, stronger effect = lower value 0.956 | locus YHR079C, strain IRE1, stronger effect = lower value 1.03
0.0614 (active) and 1.03 (inactive): locus YJL095W, strain BCK1, stronger effect = lower value
